Screens deposited in PubChem by National Center for Advancing Translational Sciences (NCATS).
ELG1 genotox: genotoxicity induction in ELG1-luciferase HEK293T cells. HEK293T ELG1-luciferase reporter, luminescence, 16 h. Potency, µM (doses to about 46 µM), for the others: at the top dose activity change, positive = activation, hits mostly activators. 330,000 tested, 1.3% active. AID 504466; also: % of control where 0% means no effect; nearly all actives have a fitted effect of over 60% in size
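Genotoxicity was scored as increased ELG1-luciferase reporter signal, measured by ONE-Glo luminescence (30 min, room temperature). Compound or vehicle exposure of the HEK293T reporter cells lasted 16 hr at 37°C.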
Rab9 promoter act: activators of Rab9 promoter. Huh7 Rab9 promoter-luciferase reporter, luminescence, 24 h. Potency, µM (titrated, usually from 9.22 µM), inactives show at the top dose activation, negative = inhibition, hits mostly activators. 320,000 tested, 2.8% active. AID 485297; also: % of control where 0% means no effect; nearly all actives have a fitted effect of over 60% in size
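Quantitative HTS format; Huh7 Rab9-luciferase reporter cells (1500/well) receive compound 2 h post-plating, incubate 24 h at 37 °C, then get luciferase reagent for 10 min before luminescence reading.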
NPC1 prom act: NPC1 promoter activation | AID 485313 | 320,000 tested, 2.4% active | Potency, µM (top dose mostly 9.22 µM), inactives show top-dose activation, actives largely listed as activators | Huh7 NPC1 promoter luciferase reporter, 24 h; also: % of control where 0% means no effect; nearly all actives have a fitted effect of over 60% in size
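Huh7 reporter cells (NPC1 promoter driving luciferase) are dosed with compound for 24 h at 37 °C, 5% CO2; luciferase detection reagent is then added and luminescence measured after 10 min at ambient temperature.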
FLuc counter: inhibits or activates purified firefly luciferase, miR-21 counter-screen; purified FLuc, Km substrates, luminescence inhibition; P08659; 360,000 tested, 6.9% active; Potency, µM (doses to about 57.5 µM), for inactives: at the highest dose activity change, negative = inhibition, most hits filed as inhibitors;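 also: plate controls were vehicle for no effect and reference inhibitor for full effect; nearly all actives have a fitted effect of over 55% in size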
Target sequence (P08659 whole entry, looked up): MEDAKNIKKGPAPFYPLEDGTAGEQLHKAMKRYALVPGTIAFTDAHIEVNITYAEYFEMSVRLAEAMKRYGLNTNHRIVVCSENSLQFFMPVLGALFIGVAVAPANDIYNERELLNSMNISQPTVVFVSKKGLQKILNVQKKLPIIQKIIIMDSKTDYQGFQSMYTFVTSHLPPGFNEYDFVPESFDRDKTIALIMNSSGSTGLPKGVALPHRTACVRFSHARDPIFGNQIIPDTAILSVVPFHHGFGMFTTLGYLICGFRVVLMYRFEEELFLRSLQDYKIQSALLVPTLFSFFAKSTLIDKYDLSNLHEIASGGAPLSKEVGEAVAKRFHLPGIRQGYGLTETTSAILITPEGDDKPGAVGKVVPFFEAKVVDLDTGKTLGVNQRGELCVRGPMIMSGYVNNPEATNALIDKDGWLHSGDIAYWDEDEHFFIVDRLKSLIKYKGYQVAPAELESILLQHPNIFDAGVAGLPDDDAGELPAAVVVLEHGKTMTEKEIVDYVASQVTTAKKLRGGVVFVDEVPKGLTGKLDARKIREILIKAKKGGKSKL
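Biochemical qHTS of compounds, final roughly 60 µM downward over six points, against 10 nM purified firefly luciferase using Km concentrations of substrates (10 uM D-luciferin, 10 uM ATP) in Tris acetate pH 7.5 buffer; luminescence output.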
SMN2 splice up: SMN2 splice variant enhancement; HEK293 SMN2-luciferase splicing reporter, luminescence, 30-36 h; Potency, µM (top dose mostly 46.1 µM), for the others: top-dose activity change, positive = activation, most hits filed as activators; 210,000 tested, 2.8% active; AID 1458; also: % of control where 0% means no effect; nearly all actives have a fitted effect of over 55% in size
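HEK293 cells carry an SMN2 […]–luciferase reporter in which exon 7 inclusion puts luciferase in frame. Cells were plated 10-12 h before compound addition, then incubated 30-36 h at 37C. ONE-Glo luminescence was read; sodium butyrate at 4.5 mM final served as control.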
* = called active by the depositor; u = inconclusive; x = no result shown; [ ] = dose if it differs, or a comment. In the library only some 7.4% were active in any assay of this set; here they are far more common. Calls follow the shape of the dose curve; as a rule, active = well fitted curve in the direction sought with a large enough effect; inconclusive = small, poorly fitted or top-dose-only effect, or another doubt; inactive = no such curve, though single readings can be large; an effect the other way counts as inactive or inconclusive. Potency is read from the fitted curve at half-maximal effect.

SMILES	ELG1 genotox	Rab9 promoter act	NPC1 prom act	FLuc counter	SMN2 splice up
Cc1ccc(NC(=S)NC(=O)/C=C/c2ccco2)c(O)c1	6%	13%	-3%	u	14%
CCOC(=O)c1c(S(=O)(=O)N2CCC(C(=O)NCc3cccc(OC)c3)CC2)c(C)n(C)c1C	x	x	x	4%	x
COc1ccc(S(=O)(=O)N(C)c2nc3ccccc3n3c(CC(C)C)nnc23)cc1	0%[9.26 µM]	4%	-2%	-2%	x
Cc1ccc2nc(NC(=S)NC(=O)c3cccs3)sc2c1	u	1.1µM*	3.5µM*	1.1µM*	u
Cc1ccc(S(=O)(=O)N(C)CC(=O)N2CCCCCCC2)cc1	2%	0%	-2%	1%	x
O=C(NCCCn1cccn1)c1cc(COc2ccc(F)cc2Cl)on1	-3%	17%	16%	17µM*	x
C[C@H]1Cc2c(COc3ccccc3)nc3c(c2CO1)CN(C(=O)Cc1cccs1)CC3	x	x	x	x	-3%[9.22 µM]
O=c1c(C=NCCCO)c(-c2ccccc2)[nH]n1-c1nc2ccccc2s1	11%	-12%	0%	15µM*	x
O=C(Nc1c(C(=O)N2CCN(c3ccccn3)CC2)oc2ccccc12)c1ccc([N+](=O)[O-])cc1	-3%[9.26 µM]	3%	2%	6.7µM*	x
CC(/C=N/NC(=O)c1ccco1)=C\c1ccccc1	2.3µM*	0.35µM*	0.56µM*	2.4µM*	2.5µM*
Cc1nnc(SCc2cnc(-c3ccc(C(C)C)cc3)s2)n1C	u	2µM*	1.6µM*	0.3µM*	u
Cc1ccc(C2=NN(CCC#N)C(=O)CO2)cc1	0%	1%[1.84 µM]	5%	0%	x
COc1ccc(N2CCN(C(=O)CCCOc3cc(=O)n(C)c4ccccc34)CC2)cc1	0%	2%	-1%	3%	-8%
COc1ccc(CCN2C(=NC(=O)CCC(=O)O)SC3CS(=O)(=O)CC32)cc1OC (configuration not stated)	-3%	7%	-1%	27µM*	11%
O=C(Nc1nccs1)c1ccc(-c2ccccc2Cl)o1	4.1µM*	2.5µM*	2.5µM*	2.4µM*	11µM*
C/C(=N\Nc1cc(N2CCOCC2)ncn1)c1ccccc1	u	2.5µM*	2.5µM*	5.4µM*	x
COC(c1ccccc1)c1nnc(CCC(=O)N(C)Cc2cccc(-n3cccn3)c2)o1 (configuration not stated)	u	u	4%	15µM*	x
Cc1cc2oc(=O)cc(CNc3ccccc3F)c2cc1O	0%	-8%	-3%	-3%	x
COc1c(C(=O)Nc2nccs2)ccc2ccccc12	u	u	1.8µM*	3µM*	x
O=C(NCc1ccco1)c1cc(-c2ccccc2)nc2ccccc12	-5%	-2%	-2%	u	u
Cc1cccc(N=C2NC(=O)/C(=C/c3cccs3)S2)c1	-1%	-2%	8%	u	13%
Cc1ccc(-n2ncc(C(=O)NCCN3CCOCC3)c2C2CCN(C(=O)OC(C)(C)C)CC2)c(C)c1	x	x	x	-8%	x
Cc1ccc(Nc2nnc(SCC(=O)Nc3ncc(S(=O)(=O)c4ccc([N+](=O)[O-])cc4)s3)s2)cc1	u	18%	21%	2.4µM*	0%
Cc1sc(N)nc1-c1ccc2c(c1)OCCO2	2%	8%	23%	u	x
COc1ccc(O)c(/C=C(\C#N)C(=O)Nc2ccccn2)c1	17%	-2%	-2%	2.4µM*	x
SMILES	ELG1 genotox	Rab9 promoter act	NPC1 prom act	FLuc counter	SMN2 splice up
Cc1nnc(SCc2ccc(C(=O)Nc3cc(Cl)ccc3C)cc2)s1	0%	-6%	-1%	15µM*	-29%
COc1cccc(CN(C(=O)COc2ccc(C)cc2)C2CCS(=O)(=O)C2)c1 (configuration not stated)	1%	0%	-1%	3%	x
COc1ccccc1CNC(=O)[C@H](C)NC(=O)C1CCN(C(=O)[C@@H](N)CCSC)CC1	-3%	-4%	1%	-3%	x
CCC1CCCCN1C(=O)CSc1nnc(-c2cccs2)o1 (configuration not stated)	6.5µM*	3.2µM*	u	17µM*	u
Cc1cccc(NC(=O)c2c(C)cc(C)nc2SCC(=O)c2ccccc2)c1	x	x	x	-13%	x
O=C(COC(=O)Cc1ccsc1)Nc1ccc(Cl)cn1	2%	-10%	4%	x	x
CC(=O)Nc1ccc(C(=O)/C=C/c2ccco2)cc1	11%	22%	13%	9.5µM*	16%
